About 8,800 targets were measured; listed, in parts, are those with a hit and a random draw of the rest. About 0.5% of all pairs of compound and target were hits.
Legend:
Test in all cases: log2 fold change, soluble protein after heating vs DMSO (PISA); higher = thermal stabilisation; K562 lysate, 10 uM; active = over 0.2 and 3.5 SD of the protein, either way, in both replicates (recomputed)
[1] = compound: NCC(=O)Nc1ccc(-n2nc(C(F)(F)F)cc2-c2ccc3c(ccc4ccccc43)c2)cc1
Outline: (§1)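 Values give the log-two fold change in thermal stability against solvent controls, from duplicates. Crude K562 extract at 1 mg/mL protein, made by dounce homogenisation in PBS pH 7.4 with 1 mM MgCl2, was treated with 10 μM compound for 30 min. After 3 min heating across 48°C-58°C, aliquots were pooled, adjusted to 0.5% NP-40 at 4°C and centrifuged at 21,000xg for 90 min. The supernatant was measured by TMTpro 16plex LC-MS/MS with channel sums equalised.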

vorinostat = compound: O=C(CCCCCCC(=O)Nc1ccccc1)NO [vorinostat]
Outline: as §1

silmitasertib = compound: O=C(O)c1ccc2c(c1)nc(Nc1cccc(Cl)c1)c1ccncc12 [silmitasertib]
Outline: as §1

[2] = compound: O=C1NC(=O)C(c2cnc3ccccn23)=C1c1cn2c3c(cc(F)cc13)CN(C(=O)N1CCCCC1)CC2
Outline: as §1

entospletinib = compound: c1cn2cc(-c3ccc4cn[nH]c4c3)nc(Nc3ccc(N4CCOCC4)cc3)c2n1 [entospletinib]
Outline: as §1

Measured: log2 fold change

PSMB9 (UniProt P28065)
UniProt P28065, sequence (P28065 whole entry, looked up): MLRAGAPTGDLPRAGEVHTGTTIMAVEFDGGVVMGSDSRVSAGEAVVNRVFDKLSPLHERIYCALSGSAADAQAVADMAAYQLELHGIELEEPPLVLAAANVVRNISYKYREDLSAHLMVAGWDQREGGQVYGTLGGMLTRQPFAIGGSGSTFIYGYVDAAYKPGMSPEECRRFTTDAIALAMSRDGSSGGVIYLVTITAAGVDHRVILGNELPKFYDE
inactive: [1] 0.07 | vorinostat 0.057 | silmitasertib 0.008 | [2] 0.081 | entospletinib 0

PTGS1 isoform 6 (UniProt P23219)
inactive: [1] -0.013 | vorinostat 0.05 | silmitasertib -0.033 | [2] 0.003 | entospletinib -0.017

PHKG2 (UniProt P15735)
inactive: [1] -0.029 | vorinostat 0.013 | silmitasertib 0.008 | [2] -0.022 | entospletinib 0.026

PRKRA (UniProt O75569)
inactive: [1] 0.023 | silmitasertib -0.022 | [2] 0.024 | entospletinib 0.041
active: vorinostat -0.773

PCBP2 (UniProt H3BRU6)
active: vorinostat -0.662
inactive: [1] 0.139 | silmitasertib -0.102 | [2] -0.053 | entospletinib 0.061

PDF (UniProt Q9HBH1)
UniProt Q9HBH1, sequence (Q9HBH1 whole entry, looked up): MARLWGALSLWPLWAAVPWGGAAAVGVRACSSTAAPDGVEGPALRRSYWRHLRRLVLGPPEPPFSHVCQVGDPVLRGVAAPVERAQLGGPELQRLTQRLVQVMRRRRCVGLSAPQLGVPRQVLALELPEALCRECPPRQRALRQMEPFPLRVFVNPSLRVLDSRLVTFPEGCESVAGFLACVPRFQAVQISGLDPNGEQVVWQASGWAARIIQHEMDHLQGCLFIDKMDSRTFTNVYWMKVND
inactive: [1] -0.095 | vorinostat -0.232 | silmitasertib 0.044 | [2] 0 | entospletinib -0.004

PRPF6 (UniProt O94906)
inactive: [1] 0.002 | silmitasertib 0.047 | [2] 0.004 | entospletinib 0.026
active: vorinostat -0.262

PTPN7 isoform 3 (UniProt P35236)
UniProt P35236, sequence (P35236 whole entry, looked up): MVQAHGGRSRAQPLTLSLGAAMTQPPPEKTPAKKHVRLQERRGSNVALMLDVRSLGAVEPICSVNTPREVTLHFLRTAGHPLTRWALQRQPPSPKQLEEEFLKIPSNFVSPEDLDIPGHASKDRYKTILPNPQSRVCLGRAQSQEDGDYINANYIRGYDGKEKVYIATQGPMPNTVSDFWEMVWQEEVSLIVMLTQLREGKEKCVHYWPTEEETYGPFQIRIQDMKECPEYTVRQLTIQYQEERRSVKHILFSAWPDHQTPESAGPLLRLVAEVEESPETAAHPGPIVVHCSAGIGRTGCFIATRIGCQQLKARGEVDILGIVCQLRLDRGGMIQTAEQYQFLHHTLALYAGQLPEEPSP
inactive: [1] 0.031 | silmitasertib 0.01 | [2] -0.044 | entospletinib -0.008
active: vorinostat -0.491

PSTPIP2 (UniProt Q9H939)
UniProt Q9H939, sequence (Q9H939 whole entry, looked up): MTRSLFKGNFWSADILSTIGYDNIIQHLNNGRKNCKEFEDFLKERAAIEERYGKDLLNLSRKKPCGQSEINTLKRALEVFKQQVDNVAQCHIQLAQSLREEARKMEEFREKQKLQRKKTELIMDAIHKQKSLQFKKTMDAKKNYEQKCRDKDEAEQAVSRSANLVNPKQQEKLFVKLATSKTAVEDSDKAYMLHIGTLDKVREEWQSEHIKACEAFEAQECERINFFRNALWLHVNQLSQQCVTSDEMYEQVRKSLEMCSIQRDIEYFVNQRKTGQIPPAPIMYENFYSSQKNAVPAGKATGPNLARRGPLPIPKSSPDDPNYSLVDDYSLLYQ
active: vorinostat -0.312
inactive: [1] 0.046 | silmitasertib 0.04 | [2] 0.017 | entospletinib -0.005

PDCD4 (UniProt Q53EL6)
UniProt Q53EL6, sequence (Q53EL6 whole entry, looked up): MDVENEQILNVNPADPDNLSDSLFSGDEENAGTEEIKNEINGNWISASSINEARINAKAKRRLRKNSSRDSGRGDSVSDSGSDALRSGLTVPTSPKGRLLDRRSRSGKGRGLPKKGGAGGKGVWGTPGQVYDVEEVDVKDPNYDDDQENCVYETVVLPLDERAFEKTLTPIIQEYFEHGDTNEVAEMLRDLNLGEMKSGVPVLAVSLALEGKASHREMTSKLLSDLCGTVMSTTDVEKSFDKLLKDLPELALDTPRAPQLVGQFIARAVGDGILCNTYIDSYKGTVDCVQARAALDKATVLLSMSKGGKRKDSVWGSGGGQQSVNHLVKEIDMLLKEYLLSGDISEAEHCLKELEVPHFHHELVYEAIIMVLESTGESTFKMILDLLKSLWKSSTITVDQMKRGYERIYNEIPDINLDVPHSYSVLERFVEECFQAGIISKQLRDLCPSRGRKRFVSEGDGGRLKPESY
active: vorinostat -0.378
inactive: [1] 0.004 | silmitasertib 0.014 | [2] 0.003 | entospletinib 0.038

PTK2B (UniProt Q14289)
active: vorinostat -0.339
inactive: [1] 0.016 | silmitasertib 0.021 | [2] -0.088 | entospletinib -0.002

PWP2 (UniProt Q15269)
active: vorinostat -0.547
inactive: [1] 0.007 | silmitasertib 0.029 | [2] -0.014 | entospletinib 0.019

PLEKHA5 isoform 6 (UniProt Q9HAU0)
inactive: [1] -0.029 | silmitasertib -0.003 | [2] -0.016 | entospletinib 0.022
active: vorinostat -0.305

PMS2 (UniProt P54278)
UniProt P54278, sequence (P54278 whole entry, looked up): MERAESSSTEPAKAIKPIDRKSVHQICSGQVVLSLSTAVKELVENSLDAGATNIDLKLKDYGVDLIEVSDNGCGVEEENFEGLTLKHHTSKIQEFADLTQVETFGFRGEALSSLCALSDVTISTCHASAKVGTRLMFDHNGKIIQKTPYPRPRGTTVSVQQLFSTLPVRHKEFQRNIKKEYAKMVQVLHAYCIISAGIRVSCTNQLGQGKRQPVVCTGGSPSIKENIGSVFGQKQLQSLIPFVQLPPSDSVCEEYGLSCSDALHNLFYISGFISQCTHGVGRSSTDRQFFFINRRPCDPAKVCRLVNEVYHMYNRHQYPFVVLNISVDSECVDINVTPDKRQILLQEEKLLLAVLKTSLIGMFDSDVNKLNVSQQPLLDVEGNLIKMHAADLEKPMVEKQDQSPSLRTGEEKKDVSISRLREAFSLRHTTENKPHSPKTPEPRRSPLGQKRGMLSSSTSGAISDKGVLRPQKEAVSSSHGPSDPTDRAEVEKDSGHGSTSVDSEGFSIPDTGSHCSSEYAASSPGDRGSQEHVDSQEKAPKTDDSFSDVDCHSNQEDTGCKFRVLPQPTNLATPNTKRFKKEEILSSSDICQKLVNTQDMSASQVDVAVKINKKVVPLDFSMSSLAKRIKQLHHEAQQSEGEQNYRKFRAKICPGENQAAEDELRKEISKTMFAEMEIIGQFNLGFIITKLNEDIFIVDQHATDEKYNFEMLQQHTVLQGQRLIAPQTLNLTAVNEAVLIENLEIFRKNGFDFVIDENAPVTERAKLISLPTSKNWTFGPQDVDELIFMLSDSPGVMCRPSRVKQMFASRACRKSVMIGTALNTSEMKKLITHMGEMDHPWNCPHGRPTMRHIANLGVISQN
inactive: [1] 0.064 | silmitasertib 0.026 | [2] 0.027 | entospletinib 0.001
active: vorinostat -0.384

PRPH isoform 2 (UniProt P41219)
inactive: [1] 0 | vorinostat 0.112 | silmitasertib 0.001 | [2] -0.098 | entospletinib -0.052

PCBP3 (UniProt P57721)
active: vorinostat -0.371
inactive: [1] 0.016 | silmitasertib 0.001 | [2] -0.001 | entospletinib 0.016

PHKB isoform 3 (UniProt Q93100)
inactive: [1] -0.023 | silmitasertib 0.07 | [2] 0.016 | entospletinib 0.023
active: vorinostat -0.288

PRRC2A (UniProt P48634)
inactive: [1] 0.012 | vorinostat 0.108 | silmitasertib -0.026 | [2] -0.018 | entospletinib -0.003

PDE4DIP isoform 4 (UniProt Q5VU43)
inactive: [1] 0.077 | vorinostat 0.029 | silmitasertib -0.029 | [2] 0.057 | entospletinib -0.025

PKN1 isoform 2 (UniProt Q16512)
inactive: [1] 0.002 | vorinostat -0.131 | silmitasertib -0.012 | [2] -0.138 | entospletinib -0.009

PCF11 (UniProt O94913)
active: vorinostat -0.339
inactive: [1] 0.043 | silmitasertib -0.023 | [2] -0.001 | entospletinib 0.016

PUS1 (UniProt Q9Y606)
UniProt Q9Y606, sequence (Q9Y606 whole entry, looked up): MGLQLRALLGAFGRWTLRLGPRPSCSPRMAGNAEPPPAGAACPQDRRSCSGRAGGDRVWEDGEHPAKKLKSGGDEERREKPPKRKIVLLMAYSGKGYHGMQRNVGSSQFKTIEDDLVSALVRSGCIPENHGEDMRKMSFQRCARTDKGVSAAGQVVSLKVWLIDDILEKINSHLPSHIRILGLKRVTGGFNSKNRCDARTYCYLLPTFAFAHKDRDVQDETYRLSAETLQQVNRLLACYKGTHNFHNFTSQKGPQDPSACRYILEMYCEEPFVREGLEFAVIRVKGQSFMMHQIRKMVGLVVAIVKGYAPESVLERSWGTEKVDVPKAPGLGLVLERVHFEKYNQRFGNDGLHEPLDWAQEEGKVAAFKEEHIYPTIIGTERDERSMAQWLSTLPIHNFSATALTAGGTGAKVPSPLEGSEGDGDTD
inactive: [1] 0.04 | silmitasertib 0.041 | [2] -0.013 | entospletinib -0.022
active: vorinostat -0.321

PKP3 isoform 2 (UniProt Q9Y446)
inactive: [1] -0.021 | silmitasertib -0.043 | [2] -0.063 | entospletinib 0.002
active: vorinostat -0.286

PDXK (UniProt O00764)
inactive: [1] -0.005 | vorinostat 0.073 | silmitasertib -0.008 | [2] 0.026 | entospletinib -0.009

PHLDB1 (UniProt Q86UU1)
inactive: [1] 0.022 | silmitasertib 0.012 | [2] 0.128 | entospletinib 0.008
active: vorinostat -0.357

PCBP2 isoform 3 (UniProt Q15366)
UniProt Q15366, sequence (Q15366 whole entry, looked up): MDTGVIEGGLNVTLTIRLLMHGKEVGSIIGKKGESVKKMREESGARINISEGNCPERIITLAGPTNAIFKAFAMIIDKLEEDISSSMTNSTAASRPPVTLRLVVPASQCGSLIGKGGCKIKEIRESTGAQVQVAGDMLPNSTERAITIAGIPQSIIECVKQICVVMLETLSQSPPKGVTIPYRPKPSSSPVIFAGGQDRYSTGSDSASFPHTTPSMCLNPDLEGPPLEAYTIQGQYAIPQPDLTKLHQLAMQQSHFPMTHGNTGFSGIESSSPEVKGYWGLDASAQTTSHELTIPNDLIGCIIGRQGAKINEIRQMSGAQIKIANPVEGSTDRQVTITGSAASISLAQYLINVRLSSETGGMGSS
inactive: [1] -0.071 | silmitasertib 0.042 | [2] -0.035 | entospletinib 0.01
active: vorinostat -0.252

PRKAB2 (UniProt O43741)
UniProt O43741, sequence (O43741 whole entry, looked up): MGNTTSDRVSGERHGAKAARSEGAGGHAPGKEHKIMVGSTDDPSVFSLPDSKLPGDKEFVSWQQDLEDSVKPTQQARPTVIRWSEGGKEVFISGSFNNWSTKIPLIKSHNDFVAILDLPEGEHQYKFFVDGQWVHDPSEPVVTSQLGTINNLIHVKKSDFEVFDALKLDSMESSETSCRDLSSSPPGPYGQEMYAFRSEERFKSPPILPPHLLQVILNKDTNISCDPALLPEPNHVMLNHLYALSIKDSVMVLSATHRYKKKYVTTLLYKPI
inactive: [1] -0.006 | vorinostat -0.009 | silmitasertib 0.111 | [2] 0.096 | entospletinib 0.013

PIK3CB (UniProt P42338)
inactive: [1] -0.041 | vorinostat -0.395 | silmitasertib 0.321 | [2] -0.046 | entospletinib 0.038

PUF60 (UniProt Q9UHX1)
inactive: [1] -0.007 | vorinostat 0.15 | silmitasertib -0.029 | [2] 0.002 | entospletinib 0.002

PTPN2 (UniProt P17706)
active: vorinostat -0.298
inactive: [1] -0.005 | silmitasertib 0.024 | [2] -0.002 | entospletinib 0.07

PLEKHO2 (UniProt Q8TD55)
UniProt Q8TD55, sequence (Q8TD55 whole entry, looked up): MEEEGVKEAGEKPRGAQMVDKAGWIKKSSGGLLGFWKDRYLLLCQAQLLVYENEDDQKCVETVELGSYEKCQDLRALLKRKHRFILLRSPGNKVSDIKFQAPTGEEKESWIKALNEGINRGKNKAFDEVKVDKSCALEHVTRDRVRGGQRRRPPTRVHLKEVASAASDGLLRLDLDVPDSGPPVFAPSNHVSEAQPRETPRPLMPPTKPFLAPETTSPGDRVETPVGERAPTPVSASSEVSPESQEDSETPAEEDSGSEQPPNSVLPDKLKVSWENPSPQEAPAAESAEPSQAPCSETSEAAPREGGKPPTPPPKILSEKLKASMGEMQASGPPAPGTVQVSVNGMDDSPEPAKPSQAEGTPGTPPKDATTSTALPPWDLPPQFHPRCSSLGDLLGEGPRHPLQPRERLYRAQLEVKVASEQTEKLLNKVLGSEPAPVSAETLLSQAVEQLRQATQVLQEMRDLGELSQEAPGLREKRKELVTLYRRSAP
inactive: [1] 0.045 | vorinostat -0.103 | silmitasertib 0.347 | [2] -0.018 | entospletinib 0.082

PTGR2 (UniProt Q8N8N7)
active: vorinostat 0.656
inactive: [1] -0.083 | silmitasertib -0.002 | [2] 0.11 | entospletinib -0.005

PPIL2 (UniProt Q13356)
inactive: [1] 0.015 | silmitasertib 0.019 | [2] -0.009 | entospletinib 0.014
active: vorinostat -0.32

PITRM1 isoform 2 (UniProt Q5JRX3)
inactive: [1] 0.003 | vorinostat 0.111 | silmitasertib 0.006 | [2] -0.011 | entospletinib 0.002

PRPF38A (UniProt Q8NAV1)
inactive: [1] -0.059 | vorinostat -0.278 | silmitasertib 0.03 | [2] 0.03 | entospletinib 0.055

QKI (UniProt Q96PU8)
inactive: [1] -0.008 | vorinostat -0.147 | silmitasertib 0.021 | [2] 0.045 | entospletinib 0.007

PFN1 (UniProt P07737)
UniProt P07737, sequence (P07737 whole entry, looked up): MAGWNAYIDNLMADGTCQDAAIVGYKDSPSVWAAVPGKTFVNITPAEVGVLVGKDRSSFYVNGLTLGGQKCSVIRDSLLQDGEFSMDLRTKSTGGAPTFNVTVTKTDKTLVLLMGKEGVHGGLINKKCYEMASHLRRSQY
inactive: [1] -0.006 | vorinostat 0.083 | silmitasertib -0.004 | [2] -0.014 | entospletinib 0.006

PRKACB isoform 2 (UniProt P22694)
inactive: [1] -0.014 | vorinostat -0.018 | silmitasertib 0.054 | [2] 0.002 | entospletinib 0.042

POMP (UniProt Q9Y244)
inactive: [1] -0.016 | vorinostat -0.028 | silmitasertib 0.05 | [2] 0.014 | entospletinib -0.12

PRIMPOL (UniProt Q96LW4)
inactive: [1] -0.03 | silmitasertib 0.034 | [2] -0.028 | entospletinib 0.029
active: vorinostat -0.337

PTS (UniProt Q03393)
inactive: [1] 0.053 | vorinostat 0.006 | silmitasertib 0.009 | [2] -0.151 | entospletinib 0.032

PLEKHF1 (UniProt Q96S99)
UniProt Q96S99, sequence (Q96S99 whole entry, looked up): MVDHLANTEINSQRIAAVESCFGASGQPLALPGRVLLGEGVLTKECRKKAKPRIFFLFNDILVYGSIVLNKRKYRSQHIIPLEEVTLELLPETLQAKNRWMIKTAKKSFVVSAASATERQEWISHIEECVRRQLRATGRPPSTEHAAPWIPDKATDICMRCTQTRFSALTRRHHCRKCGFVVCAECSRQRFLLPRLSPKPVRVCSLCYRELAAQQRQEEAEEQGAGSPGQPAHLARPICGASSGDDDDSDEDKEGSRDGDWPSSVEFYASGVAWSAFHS
active: vorinostat -0.272
inactive: [1] -0.019 | silmitasertib 0.07 | [2] -0.014 | entospletinib 0.014

PFKP (UniProt Q01813)
inactive: [1] 0.004 | vorinostat 0.009 | silmitasertib 0.008 | [2] 0.03 | entospletinib 0.049

PPME1 isoform 4 (UniProt Q9Y570)
inactive: [1] -0.02 | vorinostat -0.03 | silmitasertib 0.013 | [2] 0.005 | entospletinib 0.031

POLA1 (UniProt P09884)
active: vorinostat -0.293
inactive: [1] 0.009 | silmitasertib -0.019 | [2] 0.006 | entospletinib -0.016

PREP (UniProt P48147)
inactive: [1] 0.006 | vorinostat -0.153 | silmitasertib 0.008 | [2] -0.01 | entospletinib 0.014

PRIM2 (UniProt P49643)
active: vorinostat -0.296
inactive: [1] -0.008 | silmitasertib 0.09 | [2] 0 | entospletinib 0.003

PPP3CA isoform 2 (UniProt Q08209)
inactive: [1] 0.006 | vorinostat 0.042 | silmitasertib 0.014 | [2] -0.025 | entospletinib 0.066

POGK (UniProt Q9P215)
inactive: [1] 0.018 | vorinostat -0.173 | silmitasertib 0.002 | [2] -0.083 | entospletinib 0.3

POLR2B (UniProt P30876)
active: vorinostat -0.344
inactive: [1] 0.03 | silmitasertib 0.034 | [2] 0.024 | entospletinib -0.008

PPP1R8 (UniProt Q12972)
UniProt Q12972, sequence (Q12972 whole entry, looked up): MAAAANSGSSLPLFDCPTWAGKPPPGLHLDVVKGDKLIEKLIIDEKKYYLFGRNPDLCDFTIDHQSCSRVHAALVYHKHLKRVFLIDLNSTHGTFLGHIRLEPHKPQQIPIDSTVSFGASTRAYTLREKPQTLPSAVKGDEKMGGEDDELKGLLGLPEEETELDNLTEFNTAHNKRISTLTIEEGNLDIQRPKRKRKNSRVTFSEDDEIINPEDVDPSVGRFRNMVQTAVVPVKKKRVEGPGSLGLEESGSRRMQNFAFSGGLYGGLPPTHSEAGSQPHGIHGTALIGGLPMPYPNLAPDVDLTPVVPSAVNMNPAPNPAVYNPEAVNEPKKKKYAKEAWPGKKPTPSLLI
inactive: [1] 0.02 | vorinostat 0.04 | silmitasertib -0.009 | [2] -0.017 | entospletinib 0.025

PPT2 isoform 3 (UniProt Q9UMR5)
active: vorinostat 0.398
inactive: [1] 0.055 | silmitasertib 0.034 | [2] -0.018 | entospletinib -0.006

PI4KA (UniProt P42356)
active: vorinostat -0.426
inactive: [1] -0.011 | silmitasertib 0.077 | [2] 0.004 | entospletinib 0.031

From the supplement of paper PMC10849652
